± gives the standard deviation.
Columns and labels:
Conditions in all cases: modulator concentration 10 µM
[1] = test system: RAW-Dual (murine macrophage reporter line); assay: NF-kB reporter (SEAP) activity fold change vs agonist alone; higher = enhanced NF-kB activity
Method in brief: (§1)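 Overnight stimulation with a PRR agonist followed pre-incubation for 1 hour at 37 °C with compound at 10 μM final. This was done in RAW-Dual murine macrophage reporter cells seeded at 50 000 per well in 384-well plates. NF-κB (SEAP, QUANTI-Blue absorbance at 620 nm) and IRF (Lucia luciferase, QUANTI-Luc luminescence) were read from the supernatant. Each reporter's fold change relative to the mean agonist-only control on the same plate was averaged over replicate plates.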

[2] = test system: RAW-Dual (murine macrophage reporter line); assay: IRF reporter (Lucia luciferase) activity fold change vs agonist alone; higher = enhanced IRF activity
Method in brief: as §1

[3] = test system: RAW-Dual (murine macrophage reporter line); assay: viability score (confluency relative to resting cells, overnight) (fraction); higher = more viable, active = viable (0.7 or more)
Method in brief: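 Confluency was the readout: RAW-Dual macrophages were imaged with IncuCyte after an overnight exposure to compound at 10 μM final. IncuCyte software produced two masks over all imaged wells. The viability score expresses confluency against resting cells, and both masks had to exceed 70% of resting cells for a compound to meet the cutoff.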

[4] = agonist: CpG ODN 1826 0.5 ug/mL

| Compound | NF-kB reporter [1, 4] | NF-kB reporter ([1]; agonist: LPS 0.1 ug/mL) | NF-kB reporter ([1]; agonist: MPLA […]) | IRF reporter ([2]; agonist: 3'3'-cGAMP 10 ug/mL) | IRF reporter ([2]; agonist: LPS 0.1 ug/mL) | IRF reporter ([2]; agonist: MPLA […]) | viability score [3] |
| --- | --- | --- | --- | --- | --- | --- | --- |
| COc1ccc(NC(=O)CCn2nc(C)nc2C)cc1 | 1.04 ± 0.099 | 1.07 ± 0.085 | 0.963 ± 0.12 | 0.961 ± 0.049 | 1.09 ± 0.068 | 1.01 ± 0.12 | 1 (active) |
| CCN(CCCc1ccccc1)CCCc1ccccc1.O=C(O)CC(O)(CC(=O)O)C(=O)O | 1.32 ± 0.057 | 1.4 ± 0.11 | 2.08 ± 0.29 | 0.265 ± 0.014 | 0.448 ± 0.079 | 0.468 ± 0.11 | 0.991 (active) |
| Cn1c(=O)[nH]c(=O)c2c1nc(N1CCCCC1)n2CCC#N | 1.1 ± 0.07 | 1.09 ± 0.07 | 0.952 ± 0.071 | 0.945 ± 0.033 | 1.33 ± 0.093 | 1.1 ± 0.16 | 1 (active) |
| Cc1ccc(COc2ccc3c(C)c(C)c(=O)oc3c2C)cc1 | 0.785 ± 0.067 | 0.84 ± 0.043 | 1 ± 0.098 | 0.761 ± 0.041 | 1.32 ± 0.1 | 1.53 ± 0.13 | 0.984 (active) |
| CC1CCc2c(N3CCC(O)CC3)c(F)cc3c(=O)c(C(=O)O)cn1c23 (stereo not given) | 0.975 ± 0.091 | 0.889 ± 0.051 | 0.992 ± 0.051 | 1.03 ± 0.077 | 0.897 ± 0.046 | 0.946 ± 0.11 | 0.995 (active) |
| CC(=NN1CCN(Cc2cccc3ccccc23)CC1)c1ccc(Cl)cc1 | 0.9 ± 0.086 | 1.06 ± 0.077 | 1.01 ± 0.086 | 1 ± 0.068 | 1.19 ± 0.13 | 0.992 ± 0.12 | 1.01 (active) |
| CC(=O)C1=C(C)OC2(O)c3ccccc3C(=O)C12O (stereo not given) | 0.903 ± 0.11 | 0.947 ± 0.089 | 1.23 ± 0.13 | 0.831 ± 0.029 | 1.02 ± 0.18 | 0.824 ± 0.12 | 0.945 (active) |
| Cl.O=C(O)/C=C/c1ccc(Cn2ccnc2)cc1 | 1.43 ± 0.19 | 1.32 ± 0.25 | 0.979 ± 0.069 | 0.909 ± 0.028 | 1.34 ± 0.23 | 0.87 ± 0.096 | 0.988 (active) |
| CCC(C)(C)C(=O)OC1CC(C)C=C2C=CC(C)C(CCC3CC(O)CC(=O)O3)C21 (stereo not given) | 1.65 ± 0.13 | 1.56 ± 0.11 | 1.91 ± 0.18 | 0.43 ± 0.014 | 0.918 ± 0.087 | 0.524 ± 0.11 | 0.912 (active) |
| Br.O=S(=O)(c1ccc(-c2csc(Nc3ccc(Br)cc3)n2)cc1)N1CCCCC1 | 0.859 ± 0.072 | 1.08 ± 0.088 | 0.988 ± 0.034 | 0.938 ± 0.16 | 1.01 ± 0.042 | 0.926 ± 0.11 | 1 (active) |
| NNc1ncnc2scc(-c3ccc(Cl)cc3)c12 | 0.931 ± 0.071 | 0.867 ± 0.07 | 1.32 ± 0.42 | 0.333 ± 0.015 | 1.3 ± 0.15 | 1.48 ± 0.21 | 0.997 (active) |
| Cc1ccc(C=C2Oc3c(ccc(O)c3CN3CCN(CCO)CC3)C2=O)cc1 | 1.12 ± 0.086 | 1.01 ± 0.13 | 1.19 ± 0.11 | 1.02 ± 0.038 | 1.39 ± 0.21 | 1.55 ± 0.3 | 1.02 (active) |
| COC(=O)c1cc(NC(=O)C2CCCC2)cc(C(=O)OC)c1 | 0.969 ± 0.18 | 1 ± 0.13 | 1.15 ± 0.13 | 0.871 ± 0.09 | 1.13 ± 0.28 | 0.97 ± 0.14 | 0.633 (inactive) |
| O=C(Nc1ccc(S(=O)(=O)Nc2nccs2)cc1)c1c(F)cccc1F | 0.984 ± 0.1 | 1.02 ± 0.058 | 0.922 ± 0.06 | 0.982 ± 0.026 | 1.52 ± 0.23 | 1.14 ± 0.1 | 1.01 (active) |
| NC(=O)C1CCCN1c1ncccc1C(F)(F)F (stereo not given) | 1.16 ± 0.068 | 1.09 ± 0.089 | 0.994 ± 0.028 | 1.01 ± 0.088 | 1.06 ± 0.063 | 1.01 ± 0.1 | 0.997 (active) |
| COc1ccc(Nc2nc(N3CCCCC3)c3cnn(C)c3n2)cc1 | 0.753 ± 0.043 | 1.23 ± 0.096 | 1.08 ± 0.048 | 0.388 ± 0.02 | 0.967 ± 0.097 | 1.23 ± 0.12 | 0.969 (active) |
| CCC(C(=O)N1CCC2(CC1)CC2(F)F)c1ccccc1 (stereo not given) | 1.08 ± 0.069 | 1.08 ± 0.098 | 1.62 ± 0.45 | 1.06 ± 0.048 | 1.19 ± 0.24 | 1.36 ± 0.33 | 0.911 (active) |
| CCCC1=NN2C(=N)C(=Cc3ccc(OCc4ccc(F)cc4)c(OCC)c3)C(=O)N=C2S1 | 0.992 ± 0.1 | 1.03 ± 0.057 | 0.97 ± 0.084 | 0.965 ± 0.04 | 1.59 ± 0.17 | 1.19 ± 0.073 | 1.01 (active) |

| Compound | NF-kB reporter [1, 4] | NF-kB reporter ([1]; agonist: LPS 0.1 ug/mL) | NF-kB reporter ([1]; agonist: MPLA […]) | IRF reporter ([2]; agonist: 3'3'-cGAMP 10 ug/mL) | IRF reporter ([2]; agonist: LPS 0.1 ug/mL) | IRF reporter ([2]; agonist: MPLA […]) | viability score [3] |
| --- | --- | --- | --- | --- | --- | --- | --- |
| O=C(NCCO)c1cc(C(=O)NCCO)cc(C(=O)NCCO)c1 | 0.964 ± 0.065 | 1.05 ± 0.064 | 0.923 ± 0.054 | 0.981 ± 0.043 | 1.36 ± 0.099 | 1.18 ± 0.29 | 1.01 (active) |
| O=C(CCc1ccc(O)cc1)c1c(O)cc(O)cc1O | 1.06 ± 0.2 | 1.07 ± 0.085 | 1.13 ± 0.088 | 0.768 ± 0.038 | 1.03 ± 0.12 | 1.23 ± 0.15 | 0.998 (active) |
| COc1ccc(C2N3CC4(C)CN2CC(C)(C3)C4O)cc1 (stereo not given) | 0.816 ± 0.067 | 0.949 ± 0.046 | 0.966 ± 0.1 | 0.995 ± 0.055 | 1.49 ± 0.086 | 1.66 ± 0.15 | 1.01 (active) |
| CCOC(=O)C1=C(C)NC(=O)N(C(C)=O)C1c1ccc(Br)cc1 (stereo not given) | 0.554 ± 0.032 | 0.898 ± 0.1 | 0.868 ± 0.052 | 1.28 ± 0.044 | 1.66 ± 0.14 | 1.34 ± 0.2 | 0.621 (inactive) |
| NCC(O)(c1ccc(Cl)cc1)c1ccc(Cl)cc1 | 0.85 ± 0.14 | 1.12 ± 0.12 | 1.03 ± 0.11 | 1.01 ± 0.036 | 1.32 ± 0.25 | 1.41 ± 0.22 | 0.996 (active) |
| CCSc1nnc(NC(=O)Cc2ccc([N+](=O)[O-])cc2)s1 | 1.04 ± 0.21 | 1.02 ± 0.085 | 0.96 ± 0.097 | 0.926 ± 0.026 | 1 ± 0.096 | 1.07 ± 0.12 | 1 (active) |
| O=c1ccc2cc(O)c(O)cc2o1 | 1.34 ± 0.34 | 0.878 ± 0.044 | 1.03 ± 0.16 | 0.736 ± 0.026 | 1.34 ± 0.2 | 1.2 ± 0.12 | 0.986 (active) |
| Cc1ccc(S(=O)(=O)N=C(Nc2ccc([N+](=O)[O-])cc2)c2ccccc2)cc1 | 1.06 ± 0.075 | 1.13 ± 0.074 | 0.928 ± 0.06 | 0.958 ± 0.032 | 1.39 ± 0.32 | 1.22 ± 0.16 | 1 (active) |
| CN1C(=O)C(=NNC(=O)COc2cccc(Br)c2)c2ccccc21 | 0.895 ± 0.06 | 0.978 ± 0.082 | 0.896 ± 0.054 | 0.954 ± 0.033 | 1.48 ± 0.16 | 1.16 ± 0.12 | 1.01 (active) |
| Nc1nc(NC2CC2)c2ncn([C@H]3C=C[C@@H](CO)C3)c2n1.Nc1nc(NC2CC2)c2ncn([C@H]3C=C[C@@H](CO)C3)c2n1.O=S(=O)(O)O | 1.1 ± 0.26 | 1.02 ± 0.057 | 1.04 ± 0.093 | 0.864 ± 0.065 | 1.2 ± 0.15 | 1.07 ± 0.12 | 0.791 (active) |
| Cl.Cn1c(=N)n(CC(O)c2ccco2)c2ccccc21 (stereo not given) | 1.05 ± 0.061 | 1.09 ± 0.077 | 0.969 ± 0.069 | 1.22 ± 0.04 | 1.46 ± 0.21 | 1.3 ± 0.18 | 0.992 (active) |
| Cc1c(C(=O)Nc2ccc(N3C[C@@H](C)O[C@@H](C)C3)nc2)cccc1-c1ccc(OC(F)(F)F)cc1 | 1.25 ± 0.17 | 1.13 ± 0.2 | 1.64 ± 0.18 | 0.412 ± 0.024 | 1.13 ± 0.13 | 1.37 ± 0.1 | 0.824 (active) |
| CCOC(=O)C(Oc1ccc2c(c1)oc(=O)c1cc(OC)ccc12)c1ccccc1 (stereo not given) | 1.04 ± 0.062 | 0.998 ± 0.13 | 0.929 ± 0.025 | 0.977 ± 0.04 | 1.02 ± 0.089 | 1.11 ± 0.21 | 1 (active) |
| COc1ccc(S(=O)(=O)N(CC(=O)Nc2ccccc2Br)c2ccc(C)cc2)cc1OC | 0.735 ± 0.067 | 0.773 ± 0.076 | 0.864 ± 0.041 | 0.858 ± 0.086 | 1.04 ± 0.11 | 1.1 ± 0.17 | 1 (active) |
| NC(=O)COc1ccc(Nc2nnc(-c3ccccc3)c3ccccc23)cc1 | 0.782 ± 0.083 | 0.806 ± 0.051 | 1.08 ± 0.093 | 0.747 ± 0.034 | 1.19 ± 0.069 | 1.23 ± 0.14 | 1.01 (active) |
| COC(=O)/C=C/C(=O)OC | 1.2 ± 0.17 | 1.06 ± 0.17 | 1.01 ± 0.064 | 0.61 ± 0.019 | 1.19 ± 0.28 | 1.09 ± 0.12 | 1 (active) |
| Cc1cc(Cl)ccc1OCCCC(=O)NO | 0.745 ± 0.091 | 0.794 ± 0.039 | 1.19 ± 0.028 | 0.234 ± 0.014 | 0.449 ± 0.084 | 0.553 ± 0.12 | 0.986 (active) |

From the supplement of paper PMC10646978
